Experimental findings from paper PMC7862700, “An all-to-all approach to the identification of sequence-specific readers for epigenetic DNA modifications on cytosine” are described below.

Common to all, as to assay: DAPPL (digital affinity profiling via proximity ligation, sequencing); 10 mM Tris-HCl pH 7.5, 50 mM NaCl, 1 mM DTT, 4% glycerol, room temperature, 30 min; GST-TFs on glutathione beads, 16-mer random dsDNA library, 0.1% formaldehyde crosslink after washing; high values mean tight binding
What all share (details): protein: recombinant; tags: N-terminal GST; dsDNA, one strand shown

For experiment [1], the target named is T1, ERF (Homo sapiens, UniProt P50548 1-548).
T1 sequence: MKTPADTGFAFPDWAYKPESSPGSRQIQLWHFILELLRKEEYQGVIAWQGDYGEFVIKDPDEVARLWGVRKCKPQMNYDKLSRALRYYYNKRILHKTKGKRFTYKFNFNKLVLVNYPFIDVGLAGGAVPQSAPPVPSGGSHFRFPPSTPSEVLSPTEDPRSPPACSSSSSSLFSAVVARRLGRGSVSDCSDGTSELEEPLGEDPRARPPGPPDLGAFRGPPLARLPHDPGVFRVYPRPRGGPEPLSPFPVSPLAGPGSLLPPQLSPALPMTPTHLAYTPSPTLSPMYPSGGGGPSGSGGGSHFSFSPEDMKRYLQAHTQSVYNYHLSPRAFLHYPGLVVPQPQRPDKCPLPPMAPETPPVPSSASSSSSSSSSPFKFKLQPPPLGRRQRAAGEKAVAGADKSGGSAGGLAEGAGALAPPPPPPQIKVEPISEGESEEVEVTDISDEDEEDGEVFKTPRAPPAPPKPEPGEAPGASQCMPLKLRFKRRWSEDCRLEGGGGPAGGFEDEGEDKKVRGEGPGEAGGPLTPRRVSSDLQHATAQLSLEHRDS
In a few lines:
(§1)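 In yeast, human transcription factors were expressed with a GST fusion, then pulled down on glutathione beads and given DNA barcodes. Pooled with a tag-only sample, they were exposed to 200 nmole of a 16-mer random double-stranded DNA library (Tris/NaCl/DTT/glycerol buffer, room temperature, 30 min), washed, crosslinked with 0.1% formaldehyde, proximity-ligated using BsaI/T4 ligase for 1 h at 37 °C, PCR-amplified and read on an Illumina NextSeq500. Each hexamer's frequency of reads for a factor, divided by the matching frequency for the tag-only sample, gives the binding signal.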

The target of experiment [2] is T2, ETV3L (Homo sapiens, UniProt Q6ZN32 1-361).
T2 sequence: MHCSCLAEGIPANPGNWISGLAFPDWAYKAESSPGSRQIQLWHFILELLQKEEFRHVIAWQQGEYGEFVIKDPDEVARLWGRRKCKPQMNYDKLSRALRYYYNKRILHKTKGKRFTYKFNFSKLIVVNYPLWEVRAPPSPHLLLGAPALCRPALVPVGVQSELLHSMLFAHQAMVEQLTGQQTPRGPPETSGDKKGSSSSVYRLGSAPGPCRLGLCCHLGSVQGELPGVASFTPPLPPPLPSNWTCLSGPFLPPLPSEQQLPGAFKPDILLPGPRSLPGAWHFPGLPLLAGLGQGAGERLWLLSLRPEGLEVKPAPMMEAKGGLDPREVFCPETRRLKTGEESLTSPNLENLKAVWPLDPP
Summed up:
as §1

Experiment [3] addresses T3, ETS2 (Homo sapiens, UniProt P15036 1-469).
T3 sequence: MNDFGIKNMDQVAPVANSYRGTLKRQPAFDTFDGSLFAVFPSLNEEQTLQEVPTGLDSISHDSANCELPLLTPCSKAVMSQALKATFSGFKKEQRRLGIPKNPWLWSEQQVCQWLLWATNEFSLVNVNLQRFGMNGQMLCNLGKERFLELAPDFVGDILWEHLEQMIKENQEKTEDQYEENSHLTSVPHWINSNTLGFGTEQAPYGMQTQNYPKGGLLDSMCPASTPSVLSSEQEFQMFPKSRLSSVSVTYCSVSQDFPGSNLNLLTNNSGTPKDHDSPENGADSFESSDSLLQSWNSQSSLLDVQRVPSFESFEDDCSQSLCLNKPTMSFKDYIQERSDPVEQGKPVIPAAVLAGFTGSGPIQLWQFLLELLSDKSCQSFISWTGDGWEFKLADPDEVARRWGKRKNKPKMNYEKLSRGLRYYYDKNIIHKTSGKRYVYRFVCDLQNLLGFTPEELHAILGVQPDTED
Summed up:
as §1

For experiment [4], the target named is T4, SPDEF (Homo sapiens, UniProt O95238 1-335).
T4 sequence: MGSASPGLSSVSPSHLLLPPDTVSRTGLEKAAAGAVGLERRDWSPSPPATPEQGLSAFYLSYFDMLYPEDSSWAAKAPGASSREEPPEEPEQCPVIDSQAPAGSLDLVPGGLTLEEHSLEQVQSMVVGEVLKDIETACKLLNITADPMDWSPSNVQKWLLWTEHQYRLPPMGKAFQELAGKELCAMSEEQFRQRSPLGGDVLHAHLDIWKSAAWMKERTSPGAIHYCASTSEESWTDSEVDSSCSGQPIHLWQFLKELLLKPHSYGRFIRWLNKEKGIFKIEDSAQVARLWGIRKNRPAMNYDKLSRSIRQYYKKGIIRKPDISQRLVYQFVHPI
In a few lines: as §1

Experiment [5] deals with T5, ETV7 (Homo sapiens, UniProt Q9Y603 1-341).
T5 sequence: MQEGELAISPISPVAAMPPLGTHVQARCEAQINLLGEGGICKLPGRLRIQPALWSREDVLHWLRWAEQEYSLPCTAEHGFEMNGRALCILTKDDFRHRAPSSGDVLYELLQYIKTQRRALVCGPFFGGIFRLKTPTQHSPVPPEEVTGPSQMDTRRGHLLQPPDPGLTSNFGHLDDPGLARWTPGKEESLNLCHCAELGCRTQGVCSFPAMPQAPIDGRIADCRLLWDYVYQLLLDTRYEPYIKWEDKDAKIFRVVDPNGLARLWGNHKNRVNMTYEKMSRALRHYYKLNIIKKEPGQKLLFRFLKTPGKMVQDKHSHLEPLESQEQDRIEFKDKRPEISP
In a few lines:
as §1

For experiment [6], the target named is T6, ELF5 (Homo sapiens, UniProt Q9UKW6-2 1-255).
T6 sequence: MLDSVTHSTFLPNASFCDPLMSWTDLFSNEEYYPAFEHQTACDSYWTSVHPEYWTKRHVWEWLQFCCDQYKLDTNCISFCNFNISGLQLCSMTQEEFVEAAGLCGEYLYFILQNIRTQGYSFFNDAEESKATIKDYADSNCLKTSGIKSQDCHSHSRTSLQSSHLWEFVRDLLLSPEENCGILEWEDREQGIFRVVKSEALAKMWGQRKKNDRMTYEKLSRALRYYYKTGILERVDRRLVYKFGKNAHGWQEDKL
Summed up:
as §1

Experiment [7] concerns the target T7, ETV3 (Homo sapiens, UniProt P41162-2 1-143).
T7 sequence: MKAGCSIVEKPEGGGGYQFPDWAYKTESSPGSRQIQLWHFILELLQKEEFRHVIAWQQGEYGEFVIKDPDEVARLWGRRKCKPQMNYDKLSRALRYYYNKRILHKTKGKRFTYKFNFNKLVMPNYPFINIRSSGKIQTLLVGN
Summed up: as §1

For experiment [8], the target named is ETV6 (Homo sapiens, UniProt P41212 1-452). In a few lines: as §1
Chain of ETV6 (P41212 whole entry): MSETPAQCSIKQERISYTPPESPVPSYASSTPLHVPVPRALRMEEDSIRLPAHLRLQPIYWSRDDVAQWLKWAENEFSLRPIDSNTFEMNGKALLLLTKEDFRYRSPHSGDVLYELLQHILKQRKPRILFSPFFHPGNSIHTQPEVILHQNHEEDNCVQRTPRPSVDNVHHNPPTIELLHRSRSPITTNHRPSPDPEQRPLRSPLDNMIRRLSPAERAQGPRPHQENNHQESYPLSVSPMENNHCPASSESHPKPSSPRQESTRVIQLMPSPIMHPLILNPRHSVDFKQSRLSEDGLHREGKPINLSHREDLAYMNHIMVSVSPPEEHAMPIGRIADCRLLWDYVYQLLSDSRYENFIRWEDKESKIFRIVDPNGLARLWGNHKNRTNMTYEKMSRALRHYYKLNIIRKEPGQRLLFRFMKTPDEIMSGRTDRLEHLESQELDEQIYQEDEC

As for CGGCTC, the binding signal in experiment [1] was 1.36 fold enrichment (6-mer frequency, TF over GST control); in experiment [2], 1.27 fold enrichment (6-mer frequency, TF over GST control); in experiment [3], 1.23 fold enrichment (6-mer frequency, TF over GST control); in experiment [4] it was 1.42 fold enrichment (6-mer frequency, TF over GST control); in experiment [5] it was 1.25 fold enrichment (6-mer frequency, TF over GST control); in experiment [6], 1.27 fold enrichment (6-mer frequency, TF over GST control). In addition, the binding signal is 1.29 fold enrichment (6-mer frequency, TF over GST control) in experiment [7] and 1.23 fold enrichment (6-mer frequency, TF over GST control) in experiment [8].
Consider GATGGC, for which the binding signal in experiment [1] was 1.4 fold enrichment (6-mer frequency, TF over GST control); in experiment [2], 1.3 fold enrichment (6-mer frequency, TF over GST control); in experiment [3] it was 1.27 fold enrichment (6-mer frequency, TF over GST control); in experiment [4], 1.29 fold enrichment (6-mer frequency, TF over GST control); in experiment [5] it was 1.26 fold enrichment (6-mer frequency, TF over GST control); in experiment [6] it was 1.3 fold enrichment (6-mer frequency, TF over GST control). The binding signal was 1.3 fold enrichment (6-mer frequency, TF over GST control) in experiment [7] and 1.31 fold enrichment (6-mer frequency, TF over GST control) in experiment [8].
TTCCGA: the binding signal is 1.5 fold enrichment (6-mer frequency, TF over GST control) in experiment [1]; 1.48 fold enrichment (6-mer frequency, TF over GST control) in experiment [2]; 1.67 fold enrichment (6-mer frequency, TF over GST control) in experiment [3]; 1.47 fold enrichment (6-mer frequency, TF over GST control) in experiment [4]; 1.64 fold enrichment (6-mer frequency, TF over GST control) in experiment [5]; 1.78 fold enrichment (6-mer frequency, TF over GST control) in experiment [6]. In addition, the binding signal in experiment [7] was 1.68 fold enrichment (6-mer frequency, TF over GST control); in experiment [8] it was 1.85 fold enrichment (6-mer frequency, TF over GST control).
In the case of ATAATC, the binding signal in experiment [1] is 1.2 fold enrichment (6-mer frequency, TF over GST control); in experiment [2], 1.16 fold enrichment (6-mer frequency, TF over GST control); in experiment [3], 1.16 fold enrichment (6-mer frequency, TF over GST control); in experiment [4] it was 1.17 fold enrichment (6-mer frequency, TF over GST control); in experiment [5] it was 1.14 fold enrichment (6-mer frequency, TF over GST control); in experiment [6] it was 1.13 fold enrichment (6-mer frequency, TF over GST control). Besides, the binding signal in experiment [7] was 1.15 fold enrichment (6-mer frequency, TF over GST control); in experiment [8], 1.19 fold enrichment (6-mer frequency, TF over GST control).
ACTATT: the binding signal in experiment [1] was 1.22 fold enrichment (6-mer frequency, TF over GST control); in experiment [2] it was 1.27 fold enrichment (6-mer frequency, TF over GST control); in experiment [3], 1.37 fold enrichment (6-mer frequency, TF over GST control); in experiment [4], 1.13 fold enrichment (6-mer frequency, TF over GST control); in experiment [5] it was 1.32 fold enrichment (6-mer frequency, TF over GST control); in experiment [6] it was 1.29 fold enrichment (6-mer frequency, TF over GST control). Besides, the binding signal was 1.35 fold enrichment (6-mer frequency, TF over GST control) in experiment [7] and 1.43 fold enrichment (6-mer frequency, TF over GST control) in experiment [8].
Turning to GAATAA, the binding signal in experiment [1] is 1.23 fold enrichment (6-mer frequency, TF over GST control); in experiment [2] it was 1.15 fold enrichment (6-mer frequency, TF over GST control); in experiment [3], 1.09 fold enrichment (6-mer frequency, TF over GST control); in experiment [4], 1.09 fold enrichment (6-mer frequency, TF over GST control); in experiment [5] it was 1.07 fold enrichment (6-mer frequency, TF over GST control); in experiment [6] it was 1.05 fold enrichment (6-mer frequency, TF over GST control). The binding signal in experiment [7] is 1.06 fold enrichment (6-mer frequency, TF over GST control); in experiment [8] it was 1.16 fold enrichment (6-mer frequency, TF over GST control).
Consider GATTAT, for which the binding signal is 1.06 fold enrichment (6-mer frequency, TF over GST control) in experiment [1]; 1.11 fold enrichment (6-mer frequency, TF over GST control) in experiment [2]; 1.04 fold enrichment (6-mer frequency, TF over GST control) in experiment [3]; 1.1 fold enrichment (6-mer frequency, TF over GST control) in experiment [4]; 1.18 fold enrichment (6-mer frequency, TF over GST control) in experiment [5]; 1.04 fold enrichment (6-mer frequency, TF over GST control) in experiment [6]. For the same sequence, the binding signal is 1.04 fold enrichment (6-mer frequency, TF over GST control) in experiment [7] and 1.12 fold enrichment (6-mer frequency, TF over GST control) in experiment [8].
As for CCCCTC, the binding signal in experiment [1] was 1.43 fold enrichment (6-mer frequency, TF over GST control); in experiment [2], 1.4 fold enrichment (6-mer frequency, TF over GST control); in experiment [3], 1.33 fold enrichment (6-mer frequency, TF over GST control); in experiment [4], 1.33 fold enrichment (6-mer frequency, TF over GST control); in experiment [5], 1.24 fold enrichment (6-mer frequency, TF over GST control); in experiment [6], 1.24 fold enrichment (6-mer frequency, TF over GST control). In addition, the binding signal in experiment [7] was 1.28 fold enrichment (6-mer frequency, TF over GST control); in experiment [8], 1.28 fold enrichment (6-mer frequency, TF over GST control).
For TACTAT, the binding signal is 1.38 fold enrichment (6-mer frequency, TF over GST control) in experiment [1]; 1.25 fold enrichment (6-mer frequency, TF over GST control) in experiment [2]; 1.37 fold enrichment (6-mer frequency, TF over GST control) in experiment [3]; 1.37 fold enrichment (6-mer frequency, TF over GST control) in experiment [4]; 1.35 fold enrichment (6-mer frequency, TF over GST control) in experiment [5]; 1.27 fold enrichment (6-mer frequency, TF over GST control) in experiment [6]. Also, the binding signal in experiment [7] is 1.36 fold enrichment (6-mer frequency, TF over GST control); in experiment [8], 1.39 fold enrichment (6-mer frequency, TF over GST control).
